# Data as given in the supplement of paper PMC4466140.
# B1: unnamed (peptide)
# chain: NMLSRPRLAKLPSIR
# Molecular target: CaNbp2
# Test: SPOT peptide array binding signal intensity (averaged, normalized) (arbitrary units (background-subtracted, floor 0; scale differs between SH3 domains)); higher = stronger binding of the SH3 domain to the peptide
# Outline: (§1)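 GST-fused SH3 domains, from four yeast species, were produced in E. coli BL21(DE3) and captured on glutathione Sepharose. Membranes of cellulose carrying synthetic 15-mer peptides, in which cysteines had been replaced by serines, were exposed to each domain at 10 μg/ml overnight at 4°C in TBS-based blocking buffer. After anti-GST antibody, an HRP anti-mouse secondary and luminol, spots were imaged and quantified using Genespotter. Binding signal is normalized and background-subtracted spot intensity, averaged over replicates, in arbitrary units that differ between domains.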
row,Binder,SPOT peptide array binding signal intensity
1,B1,1250

# Molecular target: CaRvs167
# Test: as above
# Outline: as §1
row,Binder,SPOT peptide array binding signal intensity
1,B1,97.2

# Molecular target: CaRvs167-3
# Test: as above
# Outline: as §1
row,Binder,SPOT peptide array binding signal intensity
1,B1,60.5

# Molecular target: CaSho1
# Test: as above
# Outline: as §1
row,Binder,SPOT peptide array binding signal intensity
1,B1,1490

# Molecular target: CaSla1-D1-D2
# Test: as above
# Outline: as §1
row,Binder,SPOT peptide array binding signal intensity
1,B1,663

# Molecular target: CaSla1-D3
# Test: as above
# Outline: as §1
row,Binder,SPOT peptide array binding signal intensity
1,B1,254

# Molecular target: ScAbp1
# Test: as above
# Outline: as §1
row,Binder,SPOT peptide array binding signal intensity
1,B1,424

# Molecular target: ScBbc1
# Test: as above
# Outline: as §1
row,Binder,SPOT peptide array binding signal intensity
1,B1,3.5

# Molecular target: ScBem1-D1
# Test: as above
# Outline: as §1
row,Binder,SPOT peptide array binding signal intensity
1,B1,21

# Molecular target: ScBzz1-D1
# Test: as above
# Outline: as §1
row,Binder,SPOT peptide array binding signal intensity
1,B1,22

# Molecular target: ScBzz1-D2
# Test: as above
# Outline: as §1
row,Binder,SPOT peptide array binding signal intensity
1,B1,29.5

# Molecular target: ScCyk3
# Test: as above
# Outline: as §1
row,Binder,SPOT peptide array binding signal intensity
1,B1,35

# Molecular target: ScFus1
# Test: as above
# Outline: as §1
row,Binder,SPOT peptide array binding signal intensity
1,B1,826

# Molecular target: ScHof1
# Test: as above
# Outline: as §1
row,Binder,SPOT peptide array binding signal intensity
1,B1,28

# Molecular target: ScHse1
# Test: as above
# Outline: as §1
row,Binder,SPOT peptide array binding signal intensity
1,B1,2110

# Molecular target: ScLsb1
# Test: as above
# Outline: as §1
row,Binder,SPOT peptide array binding signal intensity
1,B1,71.5

# Molecular target: ScLsb2
# Test: as above
# Outline: as §1
row,Binder,SPOT peptide array binding signal intensity
1,B1,≤ 0

# Molecular target: ScLsb3
# Test: as above
# Outline: as §1
row,Binder,SPOT peptide array binding signal intensity
1,B1,570

# Molecular target: ScLsb4
# Test: as above
# Outline: as §1
row,Binder,SPOT peptide array binding signal intensity
1,B1,112

# Molecular target: ScMyo3
# Test: as above
# Outline: as §1
row,Binder,SPOT peptide array binding signal intensity
1,B1,13.5

# Molecular target: ScMyo5
# Test: as above
# Outline: as §1
row,Binder,SPOT peptide array binding signal intensity
1,B1,≤ 0

# Molecular target: ScNbp2
# Test: as above
# Outline: as §1
row,Binder,SPOT peptide array binding signal intensity
1,B1,370

# Molecular target: ScPex13
# Test: as above
# Outline: as §1
row,Binder,SPOT peptide array binding signal intensity
1,B1,142

# Molecular target: ScRvs167
# Test: as above
# Outline: as §1
row,Binder,SPOT peptide array binding signal intensity
1,B1,43

# Molecular target: ScSho1
# Test: as above
# Outline: as §1
row,Binder,SPOT peptide array binding signal intensity
1,B1,962

# Molecular target: ScSla1-D1-D2
# Test: as above
# Outline: as §1
row,Binder,SPOT peptide array binding signal intensity
1,B1,389

# Molecular target: ScSla1-D3
# Test: as above
# Outline: as §1
row,Binder,SPOT peptide array binding signal intensity
1,B1,418

# Molecular target: SpAbp1-D1
# Test: as above
# Outline: as §1
row,Binder,SPOT peptide array binding signal intensity
1,B1,610

# Molecular target: SpBbc1
# Test: as above
# Outline: as §1
row,Binder,SPOT peptide array binding signal intensity
1,B1,1

# Molecular target: SpBzz1-D1
# Test: as above
# Outline: as §1
row,Binder,SPOT peptide array binding signal intensity
1,B1,333

# Molecular target: SpBzz1-D2
# Test: as above
# Outline: as §1
row,Binder,SPOT peptide array binding signal intensity
1,B1,13

# Molecular target: SpCyk3
# Test: as above
# Outline: as §1
row,Binder,SPOT peptide array binding signal intensity
1,B1,3

# Molecular target: SpHof1
# Test: as above
# Outline: as §1
row,Binder,SPOT peptide array binding signal intensity
1,B1,100

# Molecular target: SpHof1-2
# Test: as above
# Outline: as §1
row,Binder,SPOT peptide array binding signal intensity
1,B1,59.2

# Molecular target: SpHof1-3
# Test: as above
# Outline: as §1
row,Binder,SPOT peptide array binding signal intensity
1,B1,1590

# Molecular target: SpHse1
# Test: as above
# Outline: as §1
row,Binder,SPOT peptide array binding signal intensity
1,B1,2030

# Molecular target: SpLsb1
# Test: as above
# Outline: as §1
row,Binder,SPOT peptide array binding signal intensity
1,B1,10.5

# Molecular target: SpLsb4
# Test: as above
# Outline: as §1
row,Binder,SPOT peptide array binding signal intensity
1,B1,859

# Molecular target: SpMyo1
# Test: as above
# Outline: as §1
row,Binder,SPOT peptide array binding signal intensity
1,B1,24.8

# Molecular target: SpNbp2
# Test: as above
# Outline: as §1
row,Binder,SPOT peptide array binding signal intensity
1,B1,577

# Molecular target: SpPex13
# Test: as above
# Outline: as §1
row,Binder,SPOT peptide array binding signal intensity
1,B1,74

# Molecular target: SpRvs167
# Test: as above
# Outline: as §1
row,Binder,SPOT peptide array binding signal intensity
1,B1,32.2

# Molecular target: SpSla1-D1-D2
# Test: as above
# Outline: as §1
row,Binder,SPOT peptide array binding signal intensity
1,B1,8

# Molecular target: SpSla1-D3
# Test: as above
# Outline: as §1
row,Binder,SPOT peptide array binding signal intensity
1,B1,194
